“And” between values parts separate entries of the source, which are not always exact repeats. Identical values can stand only once. Results filed as inconclusive are left out. For some of these results: Entries with a potency or affinity are not part of this list. The source made the active and inactive calls. Unless noted, the rule behind the calls is not given here.
What was measured:
[1] = polyglutamine-triggered caspase-3 activation inhibitors, cell-based (AID 1583); conditions: polyglutamine-induced caspase-3 activation, cell assay; stronger effect = higher value;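 tested at 10 µM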
[2] = suppressors of polyQ aggregation in yeast, 75Q-TubU reporter (AID 1593); conditions: Yeast 75Q polyglutamine aggregation reporter
[3] = rescue of polyQ-huntingtin neuronal dysfunction in worms, whole organism, C. elegans mechanosensory neurons, N-terminal huntingtin (AID 1599); conditions: touch response, stronger effect = higher value
[4] = inhibitors of mitochondrial cytochrome c release, biochemical, purified mitochondria (AID 1603); conditions: stronger effect = lower value;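 note: mouse liver mitochondria challenged with calcium chloride; signal normalized to the plate average as 100%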
[5] = inhibitors of polyQ protein aggregation (AID 1604); conditions: polyglutamine-induced protein aggregation inhibition assay; stronger effect = higher value; tested at 2.5 µM
[6] = enhancers of glutamate uptake in motor neurons, MN-1 cell line (AID 1612); conditions: MN-1 motor neuron cells, stronger effect = higher value;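 note: tested at 1 µM final; 0% = mean of DMSO vehicle wells on each plate; positive means more glutamate uptake than control and negative means less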
[7] = reducers of polyQ inclusions in PC12 cells, cell-based, NGF-treated PC12, GFPQ80 (AID 1614); conditions: PC12 NGF-treated GFP-polyQ80 inclusion reduction;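 note: lower means fewer inclusions and 0 means no inclusions at all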
[8] = suppressors of polyglutamine aggregation in yeast, 75Q-TubH (AID 1616); conditions: S. cerevisiae 75Q-TubH polyglutamine aggregation suppression; stronger effect = higher value
[9] = antimalarial activity against Dd2 strain (AID 2302;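 active = growth inhibition above 50% at the single 2 µM test dose, taken to imply half-maximal potency below 2 µM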;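 note: 0% = DMSO untreated growth and 100% = chloroquine plus artemisinin killed control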); conditions: P. falciparum Dd2 in RBCs, LDH growth readout, 72 h; at 2 µM; stronger effect = higher value
[10] = HepG2 cytotoxicity, primary screen, cytotoxicity control for P. falciparum antimalarial project, cell-based, ATP luminescence (AID 2303;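 active = inhibition above 50%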;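 note: 0% = DMSO wells and 100% = digitonin-killed cells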); conditions: HepG2 viability, 24-48 h, at 10 µM, stronger effect = higher value
[11] = target: L-lactate dehydrogenase (Plasmodium falciparum (isolate CDC / Honduras)) (UniProt Q27743); test: PfLDH activity inhibition – cell lysate, 3D7 strain, counter-screen for P. falciparum growth inhibition project (AID 2304);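 note: 0% = vehicle and 100% = reference inhibitor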; conditions: P. falciparum 3D7 crude extract, LDH APAD/NBT absorbance; at 2 µM; stronger effect = higher value
[12] = inhibition of 3D7 malaria parasite growth – strain 3D7 (AID 2306);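 note: 0% = DMSO wells and 100% = chloroquine plus artemisinin control wells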; conditions: P. falciparum 3D7 erythrocytic growth, LDH absorbance, 72 h; at 2 µM; stronger effect = higher value
[13] = target: Calcium-dependent protein kinase 1 (Plasmodium falciparum (isolate 3D7)) (UniProt P62344); test: PfCDPK1 kinase inhibitors, biochemical, TCAMS library (AID 1159585; cut-off not given, nearly all actives have IC50 up to about 0.98 µM;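 note: inhibitors leave more ATP so luminescence rises with inhibition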); conditions: recombinant PfCDPK1, Kinase-Glo ATP depletion luminescence
[14] = target: Plasmodium falciparum protein kinase 6 (PK6, PF3D7_1337100) (UniProt Q8IDW1); test: PfPK6 kinase inhibitors, biochemical, TCAMS library (AID 1159586); conditions: recombinant PfPK6, Kinase-Glo ATP depletion luminescence
[15] = target: Protein kinase 7 (PK7), Plasmodium falciparum 3D7 (PF3D7_0213400) (UniProt Q7YTF7); test: inhibition of Plasmodium PK7 catalytic activity – biochemical, TCAMS antimalarial set, Kinase-Glo luminescence (AID 1159587); conditions: recombinant PfPK7, Kinase-Glo ATP depletion luminescence
[16] = target: Calcium-dependent protein kinase 4 (Plasmodium falciparum (isolate 3D7)) (UniProt Q8IBS5); test: PfCDPK4 kinase inhibitors, biochemical, TCAMS library (AID 1159588; cut-off not given, nearly all actives have IC50 up to about 0.91 µM); conditions: recombinant PfCDPK4, Kinase-Glo ATP depletion luminescence
[17] = modulation of C. elegans fzo-1 (AID 1259413);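 note: fzo-1 mutant C. elegans worms in liquid wells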; conditions: C. elegans fzo-1 modulator screen, mean read-out; stronger effect = higher value
[18] = differential killing of epithelial or mesenchymal cells, primary screen, imaging, PC-3E GFP, TEM4-18 mCherry, co-culture (AID 1345086;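 active = compounds killing one labelled cell type while sparing the other, by normalised counts and ratio limits, not self-fluorescent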;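 note: cells exposed to compound for 72 h before imaging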;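 for red/green cell ratio (normalised): normalised mesenchymal count divided by normalised epithelial count so high means epithelial killing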); conditions: imaging cell counts, at 1 µM
[19] = sensitizers of A549 cells to miR-34 induction, primary screen, imaging, A549 dox-inducible miR-34, nuclei and caspase counts (AID 1347080;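 active = compounds whose cell count with miR-34 switched on is under 0.7 times the count with it off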); conditions: A549 miR-34 inducible, Hoechst nuclei count, 48 h
[20] = survival rescue of mitochondrial mutant cells in low glucose, primary screen, MELAS cybrids, Rieske KO mouse fibroblasts, CellTiter-Glo (AID 1508586;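 active = mean z-score across replicates of 1.96 or higher in either the MELAS or the Rieske mutant cell line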;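 note: z relative to plate mean and SD of compound and empty wells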)
[21] = target: NAD(+) hydrolase SARM1 (Homo sapiens) (UniProt Q6SZW1); test: SARM1 TIR NADase inhibitors, cell lysate, NAD-Glo luminescence (AID 1508614;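 active = compound whose remaining NAD level is above about 45 nM, limit read from the data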;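 note: higher remaining NAD means stronger inhibition of SARM1 NADase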); conditions: SAM-TIR HEK293T lysate NADase, at 1 µM, stronger effect = higher value
[22] = target: Mitogen-activated protein kinase 7 (Homo sapiens) (UniProt Q13164); test: ERK5 transactivation activators in reporter cells, primary screen, cell-based, HTS (AID 1508626;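 active = luciferase signal above three times the same-plate solvent-only control wells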;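 note: luciferase driven by Gal4-ERK5 fusion binding five Gal4 sites before minimal TATA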); conditions: HeLa Gal4-ERK5 transactivation, 18 h, at 5 µM, stronger effect = higher value
[23] = viability rescue of complex I mutant cybrids, primary screen, cell-based, galactose medium, ATP luminescence (AID 1645843;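 active = z-score of at least 1.8 in each of two replicates, scored against plate mean and spread of sample wells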;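 note: positive z means more ATP and so rescue of galactose-driven cybrid death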); conditions: complex I mutant cybrid cells, 72 h, stronger effect = higher value
[24] = tested on: Aerobactin synthetase IucA (Klebsiella pneumoniae); test: IucA aerobactin synthetase inhibitors, biochemical, Tocris library, absorbance (AID 1345561); conditions: purified IucA enzyme assay, absorbance (OD) read-out; stronger effect = lower value;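 tested at 8 µM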;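 note: 100% = enzyme without compound and 0% = no enzyme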
[25] = growth inhibition of DIPG glioma cells, dose response, cell-based, SU-DIPG-XVII, MIPE5.0, CellTiter-Glo, qHTS (AID 1347060; cut-off not given, nearly all actives have AC50 up to about 26 µM;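 note: cells exposed to compound for 48 hours before viability readout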); conditions: SU-DIPG-XVII viability, CellTiter-Glo ATP luminescence
[26] = growth inhibition of DIPG glioma cells, dose response, cell-based, JHH-DIPG-1, MIPE4.0, CellTiter-Glo, qHTS (AID 1347062; cut-off not given, nearly all actives have AC50 up to about 27 µM;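 note: cells exposed to compound for two days before readout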); conditions: JHH-DIPG-1 viability, CellTiter-Glo ATP luminescence
[27] = growth inhibition of DIPG glioma cells, dose response, cell-based, SU-DIPG-IV, MIPE4.0, CellTiter-Glo, qHTS (AID 1347063; cut-off not given, nearly all actives have AC50 up to about 30 µM;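 note: compound exposure lasted 48 hours before the viability readout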); conditions: SU-DIPG-IV viability, CellTiter-Glo ATP luminescence
[28] = viability loss in pontine glioma line – cell-based, SU-DIPG-XXV, MIPE5.0, CellTiter-Glo, qHTS, dose response (AID 1347065; cut-off not given, nearly all actives have AC50 up to about 26 µM;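 note: cells exposed to compound for 48 hours before ATP readout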); conditions: CellTiter-Glo ATP luminescence
[29] = JHH-DIPG-1 glioma cell viability, MIPE5.0 library, CellTiter-Glo luminescence, qHTS (AID 1347067; cut-off not given, nearly all actives have AC50 up to about 26 µM;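 note: cells exposed to compound for 48 hours before readout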); conditions: JHH-DIPG-1 glioma viability, CellTiter-Glo ATP luminescence
[30] = SU-DIPG-XXV glioma cell viability, MIPE5.0 library, qHTS (AID 1347068; cut-off not given, nearly all actives have IC50 up to about 30 µM;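 note: cells exposed to compound for 48 hours before viability readout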)
[31] = liver-stage malaria parasite growth inhibition, primary screen, cell-based, HepG2, luciferase luminescence, HepG2 viability (AID 624349; in the data active = parasite load remaining mostly below about 12%, no sharp cut-off; inactive = mostly above about 10%;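 note: 100% = mean of DMSO negative control wells on the same plate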); conditions: P. berghei liver stage in HepG2, luciferase luminescence, concentration not given here; parasite load remaining: stronger effect = lower value; viability: measured here: HepG2 viability without parasites
[32] = growth inhibition of DIPG glioma cells, dose response, cell-based, SU-DIPG-XIII, MIPE4.0, CellTiter-Glo, qHTS (AID 1347061; cut-off not given, nearly all actives have AC50 up to about 37 µM;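 note: cells exposed to compound for 48 hours before readout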); conditions: SU-DIPG-XIII viability, CellTiter-Glo ATP luminescence
[33] = growth inhibition of DIPG glioma cells, dose response, cell-based, SU-DIPG-XIII, MIPE5.0, CellTiter-Glo, qHTS (AID 1347064; cut-off not given, nearly all actives have AC50 up to about 23 µM;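 note: cells exposed to compound for 48 hours before the viability read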); conditions: SU-DIPG-XIII viability, CellTiter-Glo ATP luminescence
[34] = SU-DIPG-VI glioma cell viability, MIPE4.0 library, CellTiter-Glo luminescence, qHTS (AID 1347066; cut-off not given, nearly all actives have AC50 up to about 30 µM;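 note: cells exposed to compound for 48 hours before readout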); conditions: CellTiter-Glo ATP luminescence
[35] = stronger effect = lower value, cell number ratio, induced over uninduced
[36] = measured here: relative caspase fold change +Dox/-Dox
[37] = measured here: total cells with miR-34 induction, stronger effect = lower value
[38] = measured here: total cells without miR-34 induction
[39] = MELAS cybrid survival, CellTiter-Glo 48 h, stronger effect = higher value
[40] = Rieske KO mouse fibroblast survival, CellTiter-Glo 72 h

Plasmodium falciparum protein kinase 6 (PK6, PF3D7_1337100), sequence (Q8IDW1 1-305): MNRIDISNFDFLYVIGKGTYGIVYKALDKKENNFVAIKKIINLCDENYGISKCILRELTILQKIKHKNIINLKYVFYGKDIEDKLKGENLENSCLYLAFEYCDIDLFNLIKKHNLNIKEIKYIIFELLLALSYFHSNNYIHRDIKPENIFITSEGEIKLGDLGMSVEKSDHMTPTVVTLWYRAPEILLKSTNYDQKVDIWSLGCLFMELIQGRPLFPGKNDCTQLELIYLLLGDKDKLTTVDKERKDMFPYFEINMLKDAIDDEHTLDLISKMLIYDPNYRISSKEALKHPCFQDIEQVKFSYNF
Calcium-dependent protein kinase 1 (Plasmodium falciparum (isolate 3D7)), sequence (P62344 whole entry, looked up): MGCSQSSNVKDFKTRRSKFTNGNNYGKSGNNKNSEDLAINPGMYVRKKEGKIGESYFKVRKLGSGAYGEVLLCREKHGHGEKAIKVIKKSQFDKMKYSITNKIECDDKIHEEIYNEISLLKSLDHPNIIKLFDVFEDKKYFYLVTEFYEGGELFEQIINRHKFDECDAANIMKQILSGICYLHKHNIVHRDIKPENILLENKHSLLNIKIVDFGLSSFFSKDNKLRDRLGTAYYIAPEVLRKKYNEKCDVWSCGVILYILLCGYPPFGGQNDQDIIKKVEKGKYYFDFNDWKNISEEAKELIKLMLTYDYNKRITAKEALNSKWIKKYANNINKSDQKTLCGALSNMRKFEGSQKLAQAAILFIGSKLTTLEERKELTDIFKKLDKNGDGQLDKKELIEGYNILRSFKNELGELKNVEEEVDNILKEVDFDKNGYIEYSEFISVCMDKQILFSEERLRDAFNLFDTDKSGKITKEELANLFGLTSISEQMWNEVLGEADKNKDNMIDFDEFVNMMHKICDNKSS
Protein kinase 7 (PK7), Plasmodium falciparum 3D7 (PF3D7_0213400), sequence (Q7YTF7 1-343): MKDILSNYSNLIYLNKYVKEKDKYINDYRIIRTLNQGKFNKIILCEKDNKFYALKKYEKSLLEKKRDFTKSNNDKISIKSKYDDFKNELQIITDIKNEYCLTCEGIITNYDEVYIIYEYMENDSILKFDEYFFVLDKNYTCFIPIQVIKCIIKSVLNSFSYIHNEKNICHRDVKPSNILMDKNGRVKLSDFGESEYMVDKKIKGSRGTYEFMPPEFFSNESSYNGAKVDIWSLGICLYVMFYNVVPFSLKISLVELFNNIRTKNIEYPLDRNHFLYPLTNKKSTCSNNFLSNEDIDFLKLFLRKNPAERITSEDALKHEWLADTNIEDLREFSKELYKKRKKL
Calcium-dependent protein kinase 4 (Plasmodium falciparum (isolate 3D7)), sequence (Q8IBS5 whole entry, looked up): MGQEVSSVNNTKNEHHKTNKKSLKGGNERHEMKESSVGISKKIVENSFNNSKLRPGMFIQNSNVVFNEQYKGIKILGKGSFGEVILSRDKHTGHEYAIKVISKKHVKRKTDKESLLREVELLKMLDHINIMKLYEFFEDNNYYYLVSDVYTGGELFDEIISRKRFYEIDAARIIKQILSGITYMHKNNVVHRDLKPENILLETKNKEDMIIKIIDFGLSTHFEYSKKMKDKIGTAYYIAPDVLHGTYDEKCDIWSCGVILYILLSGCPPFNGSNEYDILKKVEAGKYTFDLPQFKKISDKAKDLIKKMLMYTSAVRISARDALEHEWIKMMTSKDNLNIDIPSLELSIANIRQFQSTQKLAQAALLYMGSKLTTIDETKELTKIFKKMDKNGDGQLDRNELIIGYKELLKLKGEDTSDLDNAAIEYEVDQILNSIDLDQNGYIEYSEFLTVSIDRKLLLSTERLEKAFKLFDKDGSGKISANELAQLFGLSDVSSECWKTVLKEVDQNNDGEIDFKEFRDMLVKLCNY
L-lactate dehydrogenase (Plasmodium falciparum (isolate CDC / Honduras)), sequence (Q27743 whole entry, looked up): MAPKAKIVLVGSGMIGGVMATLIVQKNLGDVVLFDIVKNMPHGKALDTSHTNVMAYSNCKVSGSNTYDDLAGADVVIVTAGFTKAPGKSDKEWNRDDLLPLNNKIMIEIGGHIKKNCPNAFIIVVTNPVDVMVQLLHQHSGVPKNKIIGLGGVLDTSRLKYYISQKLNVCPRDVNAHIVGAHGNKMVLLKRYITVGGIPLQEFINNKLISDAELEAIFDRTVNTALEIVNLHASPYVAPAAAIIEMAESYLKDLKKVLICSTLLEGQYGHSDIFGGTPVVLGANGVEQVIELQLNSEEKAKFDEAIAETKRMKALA
NAD(+) hydrolase SARM1 (Homo sapiens), sequence (Q6SZW1 whole entry, looked up, the tested form may be a part): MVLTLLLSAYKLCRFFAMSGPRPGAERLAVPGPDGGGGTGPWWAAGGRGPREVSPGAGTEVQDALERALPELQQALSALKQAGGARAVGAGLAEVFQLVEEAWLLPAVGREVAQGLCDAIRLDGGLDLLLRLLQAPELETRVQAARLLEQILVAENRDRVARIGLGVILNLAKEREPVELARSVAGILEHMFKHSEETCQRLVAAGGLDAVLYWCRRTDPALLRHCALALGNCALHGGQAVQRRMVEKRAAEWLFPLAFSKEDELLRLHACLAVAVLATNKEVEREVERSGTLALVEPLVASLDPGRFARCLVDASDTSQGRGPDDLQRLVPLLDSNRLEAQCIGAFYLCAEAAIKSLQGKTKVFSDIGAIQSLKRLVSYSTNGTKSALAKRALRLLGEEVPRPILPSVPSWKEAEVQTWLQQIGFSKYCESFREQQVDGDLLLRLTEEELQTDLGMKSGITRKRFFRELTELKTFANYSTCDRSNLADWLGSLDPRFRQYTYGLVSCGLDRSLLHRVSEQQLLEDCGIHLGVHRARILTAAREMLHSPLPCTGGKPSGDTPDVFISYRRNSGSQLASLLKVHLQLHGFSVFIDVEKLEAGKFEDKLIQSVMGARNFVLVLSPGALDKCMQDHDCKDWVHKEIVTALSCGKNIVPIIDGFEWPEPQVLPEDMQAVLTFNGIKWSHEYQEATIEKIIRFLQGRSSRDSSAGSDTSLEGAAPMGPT
Mitogen-activated protein kinase 7 (Homo sapiens), sequence (Q13164 whole entry, looked up, the tested form may be a part): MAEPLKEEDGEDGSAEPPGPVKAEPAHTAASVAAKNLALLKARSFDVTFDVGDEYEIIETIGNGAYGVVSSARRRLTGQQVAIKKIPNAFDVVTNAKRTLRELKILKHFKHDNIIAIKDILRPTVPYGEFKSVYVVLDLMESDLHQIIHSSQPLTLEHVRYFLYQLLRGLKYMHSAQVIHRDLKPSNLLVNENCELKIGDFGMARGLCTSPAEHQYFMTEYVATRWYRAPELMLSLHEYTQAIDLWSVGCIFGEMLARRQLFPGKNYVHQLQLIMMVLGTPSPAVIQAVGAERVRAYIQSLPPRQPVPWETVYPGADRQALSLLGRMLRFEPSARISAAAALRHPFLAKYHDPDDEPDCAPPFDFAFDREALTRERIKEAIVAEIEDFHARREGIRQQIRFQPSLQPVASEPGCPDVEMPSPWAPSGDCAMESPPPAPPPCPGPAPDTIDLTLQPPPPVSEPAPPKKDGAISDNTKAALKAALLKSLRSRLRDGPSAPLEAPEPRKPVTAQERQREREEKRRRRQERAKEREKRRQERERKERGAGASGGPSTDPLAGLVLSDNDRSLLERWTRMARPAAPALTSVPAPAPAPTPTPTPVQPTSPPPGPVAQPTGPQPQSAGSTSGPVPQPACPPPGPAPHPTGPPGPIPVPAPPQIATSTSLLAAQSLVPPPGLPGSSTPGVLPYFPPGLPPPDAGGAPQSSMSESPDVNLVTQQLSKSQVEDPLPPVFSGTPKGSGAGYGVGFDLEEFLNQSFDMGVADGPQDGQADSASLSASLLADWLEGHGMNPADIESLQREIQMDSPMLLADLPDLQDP

C=C[C@H]1CN2CC[C@H]1C[C@@H]2[C@@H](O)c1ccnc2ccc(OC)cc12
1.07 and 0.67 and 3.94: fold change [19, 36]
inactive: inhibition [10] -11% | inhibition [11] -3% | outcome [13] | outcome [14] | outcome [15] | outcome [16] | red/green cell ratio (normalised) ([18]; actives lie on both sides, counts scaled to control wells, 1 = unselective) 1.14 | fold change [19, 35] 0.965 and 0.96 and 0.929 | z-score [20, 39] 0.598 | remaining NAD [21] 10 nM | luciferase signal [22] 84 AU | z-score [23] 0.055
12.1%: glutamate uptake change [6]
54.5%: inhibition of aggregation [5]
1.24: aggregation suppression score [8]
1.07: normalised cell number ([18]; measured here: epithelial PC-3E GFP cell survival)
1.3: score [2]
2: inclusion score [7]
12.3%: inhibition [1]
0.401: z-score [20, 40]
-0.47: rescue above control [3]
9710 and 7980 and 11400: cell count [19, 37]
10100 and 8310 and 12200: cell count [19, 38]
1.12: cytochrome c release ratio [4]
1.22: normalised cell number ([18]; measured here: mesenchymal TEM4-18 mCherry cell survival)
active: growth inhibition [9] 95% | growth inhibition [12] 98% | mean signal [17] 302

O=C(NC1CC1)c1cnc(N2CCCC(c3ccccc3)C2)c(Cl)c1 (configuration not stated)
inactive: inhibition [10] 6% | inhibition [11] -3% | outcome [13] | outcome [14] | outcome [15] | outcome [16]
active: growth inhibition [9] 94% | growth inhibition [12] 95%

Nc1nc(NCC2CCC(CNS(=O)(=O)c3cccc4ccccc34)CC2)nc2ccccc12 (configuration not stated)
inactive: growth inhibition [9] 42% | inhibition [10] 9% | inhibition [11] 7% | outcome [13] | outcome [14] | outcome [15] | outcome [16] | remaining activity [24] 92.3% | fold change [19, 35] 0.954 | z-score [23] -0.705
322: cell count [19, 37]
active: growth inhibition [12] 97%
338: cell count [19, 38]
0.891: fold change [19, 36]

COc1cc2c(Nc3ccc(NC(=O)c4ccccc4)cc3)ncnc2cc1OCCCN1CCOCC1
1900 and 3920: cell count [19, 38]
inactive: inhibition [10] 14% | inhibition [11] 5% | outcome [13] | outcome [14] | outcome [15] | outcome [16] | remaining activity [24] 94.5% | fold change [19, 35] 1.01 and 1.03 | z-score [20, 39] -0.661 | z-score [23] -0.64
1 and 1.45: fold change [19, 36]
0.628: z-score [20, 40]
active: growth inhibition [9] 93% | growth inhibition [12] 99% | AC50 [25] 4680 nM | AC50 [26] 20900 nM | AC50 [27] 18700 nM | AC50 [28] 1320 nM | AC50 [29] 20900 nM | IC50 [30] 8330 nM
1920 and 4040: cell count [19, 37]

Cn1nc(-c2ccc(CN[C@@H]3CCc4ccc(O)cc43)cc2)c2cnc(NCCCN3CCCC3)nc21
active: growth inhibition [9] 61% | growth inhibition [12] 101%
inactive: inhibition [10] 8% | inhibition [11] 2% | outcome [13] | outcome [14] | outcome [15] | outcome [16]

O=C(Nc1cc(C(F)(F)F)cc(C(F)(F)F)c1)c1cc(Cl)ccc1O
1500 and 1040: cell count [19, 38]
-0.453: z-score [20, 40]
0.581 and 1.23: fold change [19, 36]
1480 and 1100: cell count [19, 37]
active: growth inhibition [9] 98% | inhibition [10] 84% | growth inhibition [12] 90% | AC50 [25] 1320 nM | AC50 [32] 590 nM | AC50 [26] 1870 nM | AC50 [27] 1480 nM | AC50 [33] 1860 nM | AC50 [28] 1320 nM | AC50 [34] 209 nM | AC50 [29] 1480 nM | IC50 [30] 2630 nM
51.5%: viability [31]
inactive: inhibition [11] 2% | parasite load remaining [31] 0.02% | outcome [13] | outcome [14] | outcome [15] | outcome [16] | remaining activity [24] 120% | fold change [19, 35] 0.989 and 1.06 | z-score [20, 39] 0.314 | z-score [23] -0.7

O=C(C=Cc1ccc(C(=O)Nc2ccc(C3=NCCN3)cc2)cc1)Nc1ccc(C2=NCCN2)cc1
active: growth inhibition [9] 101% | growth inhibition [12] 97%
inactive: inhibition [10] -7% | inhibition [11] 3% | outcome [13] | outcome [14] | outcome [15] | outcome [16]

O=C(NC1CCCCC1)N(Cc1cccc(-c2ccc(CNC3CCCC3)cc2)c1)C1CCN(Cc2ccccc2)CC1
active: growth inhibition [9] 89% | growth inhibition [12] 98%
inactive: inhibition [10] 37% | inhibition [11] -2% | outcome [13] | outcome [14] | outcome [15] | outcome [16]

O=C(NCCCCN1CCCC2c3ccc(O)cc3CCC21)c1ccc(-c2ccccc2)cc1 (configuration not stated)
active: growth inhibition [12] 96%
inactive: growth inhibition [9] 25% and 7% | inhibition [10] 32% and 26% | inhibition [11] -8% and 3% | outcome [13] | outcome [14] | outcome [15] | outcome [16]

O=c1cc(N2CCCNCC2)c(Cl)nn1Cc1ccc(NS(=O)(=O)c2ccc(Oc3ccccc3)cc2)cc1
inactive: growth inhibition [9] -4% | inhibition [10] 0% | inhibition [11] -2% | outcome [13] | outcome [14] | outcome [15] | outcome [16]
active: growth inhibition [12] 98%

Cc1cccc2[nH]c(-c3ccc(-c4ccc(CN5CCCCC5CO)cc4)cc3)nc12 (configuration not stated)
inactive: inhibition [10] 32% | inhibition [11] 1% | outcome [13] | outcome [14] | outcome [15] | outcome [16]
active: growth inhibition [9] 76% | growth inhibition [12] 100%

FC(F)(F)c1cccc(CNCCCCCNCc2ccc(Cl)cc2)c1
active: growth inhibition [12] 91%
inactive: growth inhibition [9] 15% | inhibition [10] 13% | inhibition [11] -5% | outcome [13] | outcome [14] | outcome [15] | outcome [16]

Cc1ccc(NCc2cccc(F)c2)cc1S(=O)(=O)N[C@@H]1CCN(C#N)C1
inactive: inhibition [10] 13% | inhibition [11] -2% | outcome [13] | outcome [14] | outcome [15] | outcome [16]
active: growth inhibition [9] 83% | growth inhibition [12] 89%

CCc1cn2c3c(cc(C(=O)N[C@@H](Cc4cc(F)cc(F)c4)[C@H](O)CNC4CC4)cc13)N(C)S(=O)(=O)CC2
active: growth inhibition [9] 99% | growth inhibition [12] 100%
inactive: inhibition [10] 3% | inhibition [11] 0% | outcome [13] | outcome [14] | outcome [15] | outcome [16]

Source: PubChem BioAssay
